Source: PubChem BioAssay AID686979 (National Center for Advancing Translational Sciences (NCATS), 2013)
The campaign covered roughly 420,000 compounds. About 50,000 (12%) were called active. Roughly 26% stayed inconclusive and do not appear here. What follows is part of a selection rich in actives, with near analogues and random picks from the rest. A call without a number means that no potency is given here. A number with no mark means an inactive call. The call rests on the fitted dose curve; in most records, active means well fitted inhibition curve with a large enough effect; inconclusive means small, poorly fitted or top-dose-only effect; inactive means flat fitted curve, though single readings scatter.
Potency means the concentration at half of the fitted maximal effect.

Test: qHTS for Inhibitors of human tyrosyl-DNA phosphodiesterase 1 (TDP1): qHTS in cells in presence of CPT; further: nearly all actives have a fitted effect of over 55% in size
Conditions: chicken DT40 Tdp1-/-;hTDP1 cells + 20 nM CPT, ATP luminescence, 48 h; series mostly up to 46.2 µM
Outline: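 Chicken DT40 Tdp1-/- cells complemented with human TDP1, 400 cells/well, exposed to compounds plus 20 nM camptothecin for at least 48 h at 37 C; viability read as ATP content by CellTiter-Glo luminescence.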
With `COc1cccc(C(=O)NCC(=O)OCc2cc(=O)n3ccsc3n2)c1` the Potency was “inactive”. In the case of `COc1ccc(/C=N/Nc2nc3ccccc3c(=O)[nH]2)cc1`, the Potency is reported as “inactive”. For `CC(=O)NCCn1c(SCC(=O)Nc2ccc(C)cc2)nc2ccccc2c1=O`, the Potency was “inactive”. For `CC1CN(/C=C/C(=O)C(F)(F)F)CC(C)O1` (centres undefined), the Potency was “inactive”. With `CN1CCN(CC(=O)Nc2cccc([N+](=O)[O-])c2)CC1` the Potency was “inactive”. With `CCOC(=O)CNC(=O)c1nn(-c2cccc(OC)c2)c(=O)c2ccccc12` the Potency was “inactive”. With `COc1ccc(/C=C2\NC(=O)[C@@H]3Cc4ccccc4CN3C2=O)cc1` the activity change, negative = growth inhibition was -14.1% [at 9.04 µM]. For `Cc1csc[n+]1CCC1CCCCC1`, the Potency was 20 µM (active). For `O=C(O)CCC(=O)NCc1ccc2[nH]c3c(c2c1)CCCC3`, the Potency was “inactive”. For `CCCn1c(C(C)Nc2nc(-c3ccc(C)cc3)cs2)nc2cc(Cl)c(N3CCCCC3)cc21` (centres undefined), the Potency was “inactive”. In the case of `COc1ccc(CN2C(=O)C(CC(=O)NC3CCCCC3)CC(C(=O)N3CCOCC3)=C2C)cc1` (centres undefined), the Potency is reported as “inactive”. For `CCOC(=O)[C@H](CCc1ccccc1)N[C@@H](C)C(=O)N1CC2(C[C@H]1C(=O)O)SCCS2`, the Potency was “inactive”. For `CN(CCO)C(=O)c1nc[nH]c1C(=O)N(C)Cc1ccccc1`, the Potency was “inactive”. For `CCn1c(CNC(=O)c2cc(OC)c(OC)c(OC)c2)cc2cc(C)ccc21`, the Potency was 20.6 µM (active). With `Cc1ccc(C(=O)NNc2ncnc3ccccc23)cc1` the Potency was “inactive”. With `C/C(=N\NC(=O)c1nc(C)cc(C)n1)c1ccccc1` the Potency was “inactive”. For `CC1(C(=O)NCc2cccc3ccccc23)CCN1Cc1ccc(-c2ccccc2)o1` (centres undefined), the Potency was 23.1 µM (active). For `O=C(/C=C/c1cccc(F)c1)NC1CC1`, the Potency was “inactive”. In the case of `COC(=O)Cn1cc(C(=O)c2cccs2)c2ccccc21`, the Potency is reported as “inactive”. For `Cc1nccn1-c1ccc(NC(=O)[C@H]2O[C@@H](n3cnc4c(N)ncnc43)[C@H](O)[C@@H]2O)cc1`, the Potency was “inactive”. In the case of `CCC1(C(=O)c2ccccc2)C(c2cccc([N+](=O)[O-])c2)C1(C(=O)OC)C(=O)OC` (centres undefined), the Potency is reported as 23.1 µM (active). For `O=C(CCC(=O)Nc1ccccc1)N/N=C/c1ccccc1F`, the Potency was “inactive”. For `COc1ccc(CN2C(=O)CC(Cc3ccc(C)cc3)C2=O)cc1OC` (centres undefined), the Potency was “inactive”. For `COC(=O)c1ccc(NC(=O)CSc2nnc(C3CC3)n2C)cc1`, the Potency was “inactive”. For `C=CCC[C@H](Cc1ccc(F)cc1)C(=O)OC[C@H](C)NC(=O)[C@H](CC=C)CC(=O)N(CCO)Cc1ccccc1`, the Potency was 14.6 µM (active). For `COc1cccc(NC(=O)CN(C)C(=O)CSC(=S)N2CCCC2)c1`, the Potency was “inactive”. For `O=C(COC(=O)c1cccnc1Cl)Nc1ccc(S(=O)(=O)N2CCOCC2)cc1`, the Potency was “inactive”. In the case of `Cc1ccc(N2C(=O)C3C4C=CC(CC4)C3C2=O)cc1Cl` (centres undefined), the Potency is reported as “inactive”. With `C=CCC(C(=O)c1ccccc1)[N+](C)(C)CC=C` (centres undefined) the Potency was “inactive”. In the case of `Cc1cccc(N=C2NN=C(c3c[nH]c4ccccc34)CS2)c1`, the Potency is reported as “inactive”. With `COc1ccccc1NC(=O)c1ccc2nc(N3C(=O)CCC3=O)sc2c1` the Potency was “inactive”. For `Cc1cc(C(=O)Nc2nnc(C3CC3)s2)c(C)s1`, the Potency was “inactive”. With `O=C(COC(=O)c1c(Cl)cccc1Cl)Nc1cccc(S(=O)(=O)NC2=NCCCCC2)c1` the Potency was “inactive”. In the case of `CCCCn1nnnc1C1(C)CCC(=O)N1Cc1ccc(OC)c(OC)c1` (centres undefined), the Potency is reported as “inactive”. In the case of `CCOC(=O)CC1C(=O)NCCN1C(=O)COc1ccc(Br)cc1C` (centres undefined), the Potency is reported as “inactive”. In the case of `COc1ccc(Cl)cc1NC(=O)CN1CCN(C(=O)N2CCOCC2)CC1`, the Potency is reported as “inactive”. With `CCOC(=O)N1CCN(C(=O)c2ccc3c(=O)n(CCc4ccc(OC)c(OC)c4)c(=O)[nH]c3c2)CC1` the Potency was 20.6 µM (active). For `O=C(NCc1ccc2c(c1)CCN2C(=O)c1ccccc1)Nc1cc(F)ccc1F`, the Potency was 16.4 µM (active). With `O=C1C(=O)N(CCCO)C(c2ccccc2)/C1=C(\O)c1ccc(Br)cc1` (centres undefined) the Potency was “inactive”. For `COc1ccccc1-c1nc(NCc2cccs2)c2ccccc2n1`, the Potency was 16.4 µM (active). With `O=C(CN1CCOc2ccccc21)N1CCC(Cc2ccccc2)CC1` the Potency was 13 µM (active). For `Cc1ccc(CSCC(=O)N(C)CC(=O)Nc2ccc(C)cc2)cc1`, the Potency was “inactive”. In the case of `COc1cc(OC)c2c(-c3cccc(-c4cccc(N)c4)c3)cc(=O)oc2c1`, the Potency is reported as 4.61 µM (active). For `NS(=O)(=O)c1ccc(NC(=S)N2CCCC2)cc1`, the Potency was “inactive”. In the case of `COc1ccc(OCCCON2C(=O)c3ccccc3C2=O)cc1`, the Potency is reported as “inactive”. In the case of `O=C(c1cccc([N+](=O)[O-])c1)N1CCN(C(=O)c2ccco2)CC1`, the Potency is reported as “inactive”. For `Cc1ccccc1N(C(=O)Cc1cccs1)C(C(=O)NC1CCCCC1)c1cn(C)nc1C` (centres undefined), the Potency was “inactive”. In the case of `O=S(=O)(Nc1ncnc2sccc12)c1cccc(F)c1`, the Potency is reported as “inactive”. In the case of `CN(c1ccccc1)c1nc(N)c([N+](=O)[O-])c(NCc2ccco2)n1`, the Potency is reported as “inactive”. With `Cc1cc2ccccn2c1C(=O)c1cccc(F)c1` the Potency was “inactive”. In the case of `COc1ccc(S(=O)(=O)N2CCCCC2)cc1C(=O)NC1CCS(=O)(=O)C1` (centres undefined), the Potency is reported as “inactive”. For `COc1ccc([N+](=O)[O-])cc1NC(=O)COC(=O)/C=C/c1ccco1`, the Potency was “inactive”. For `Cc1cc(C(=O)Nc2c(C)n(C)n(-c3ccccc3)c2=O)cs1`, the Potency was “inactive”. With `COc1ccccc1OCCOc1ccc(/C=N/n2cnnc2)cc1` the Potency was “inactive”. With `CC(=O)c1ccc(N2CCN(C(=O)CCc3ccccc3)CC2)cc1` the Potency was “inactive”. In the case of `CC(C)(C)OC(=O)N1CCC(C(=O)NNC(=O)c2ccc(Cl)cc2Cl)CC1`, the Potency is reported as “inactive”. In the case of `CC(=O)c1ccc(N=C2SCCCN2C(=O)C2CCCCC2)cc1`, the Potency is reported as “inactive”. In the case of `CCN(CC(=O)Nc1ccc(NC(C)=O)cc1)C(=O)C1CC(=O)N(c2ccc3c(c2)OCCO3)C1` (centres undefined), the Potency is reported as “inactive”. For `CCN(CC(=O)Nc1ccccc1C(F)(F)F)C(=O)C1CCN(C(=O)Nc2ccccc2)CC1`, the Potency was “inactive”. With `CCOCCCNC(=O)C(NC(=O)CNC(=O)c1ccccc1)c1ccc(C)cc1` (centres undefined) the Potency was “inactive”. In the case of `CCOc1cc(/C=C2/N=C(c3ccc(C(C)(C)C)cc3)OC2=O)cc(Cl)c1OS(C)(=O)=O`, the Potency is reported as 18.4 µM (active). In the case of `O=C(Cc1ccc(-n2c(=O)c3sccc3n(Cc3ccc(F)cc3)c2=O)cc1)NCc1ccco1`, the Potency is reported as 16.4 µM (active). With `O=S(=O)(NC1CC1)c1ccc(F)c(F)c1` the Potency was “inactive”. In the case of `O=C1CN(C(=O)Nc2ccccc2C(F)(F)F)C(c2ccccc2)c2c(sc3c2CCCC3)N1` (centres undefined), the Potency is reported as 20.6 µM (active). For `O=C(NC1CCCC1)C(c1c(F)cccc1Cl)N(C(=O)c1csnn1)C1CC1` (centres undefined), the Potency was “inactive”. With `Cc1ccc(S(=O)(=O)NCC(=O)N(CC(=O)NCC2CCCO2)c2cccc(F)c2)cc1` (centres undefined) the Potency was “inactive”. With `CCn1c(COc2c(C)cccc2C)nnc1SCc1nc2ccccc2c(=O)[nH]1` the Potency was “inactive”. For `O=C(CCc1ccccc1)Nc1nn[nH]n1`, the Potency was “inactive”. For `CCCNC(=O)C1CC(=O)N(c2ccc(OCc3ccccc3)cc2)C1` (centres undefined), the Potency was “inactive”. With `C=CCNC(=S)N1CCN(CCN=Cc2c(C)[nH]n(-c3ccc([N+](=O)[O-])cc3)c2=O)CC1` the Potency was “inactive”. With `O=C(Cn1c(=O)n(Cc2ccco2)c(=O)c2ccccc21)NCC1CCCO1` (centres undefined) the Potency was “inactive”. With `Cc1cc2c(cc1S(=O)(=O)CCC(=O)NCc1ccccc1)OCC(=O)N2` the Potency was “inactive”. In the case of `CC(C)NC(=O)N1CC[C@@]2(CCCN(C(=O)c3ccco3)C2)C1`, the Potency is reported as “inactive”. For `COc1ccc(S(=O)(=O)NCC2CCCN(C(=O)c3occc3C)C2)cc1` (centres undefined), the Potency was “inactive”. In the case of `C=CCn1c(SCC(N)=O)nnc1-c1cc2c(s1)CCC(CC)C2` (centres undefined), the Potency is reported as “inactive”. For `Oc1cccc(CCc2ccccn2)c1`, the Potency was “inactive”. In the case of `COc1cc2nc(N3CCCN(C)CC3)nc(NC(C)C)c2cc1OC`, the Potency is reported as 12.6 µM (active). In the case of `NC(=O)C1(N2CCCC2)CCN(Cc2ccccc2)CC1`, the Potency is reported as “inactive”. In the case of `Cc1nn(-c2ccccc2)c2c1C(=O)NC(=O)C(C)(C)C2`, the Potency is reported as “inactive”. With `CCOc1[nH]n(-c2ccc(Cl)cc2)c(=O)c1C=Nc1ccc(O)cc1` the Potency was 5.8 µM (active). With `Cc1ccc(NC(=O)C2CCC(C(C)(C)C)CC2)cc1S(=O)(=O)N1CCOCC1` (centres undefined) the Potency was 13 µM (active). With `COc1ccc(-c2nc(N)sc2C2(O)C(=O)Nc3c(Br)cc(F)cc32)cc1OC` (centres undefined) the Potency was “inactive”. With `FC(F)Oc1ccccc1C1CC(c2ccc(Br)s2)Nc2ncnn21` (centres undefined) the Potency was 11.6 µM (active). For `O=C(NCc1ccccc1)C1CCN(S(=O)(=O)c2ccc3[nH]c(=O)ccc3c2)CC1`, the Potency was “inactive”. For `CCOCCCN(C)C1CCN(C(=O)c2oc3ccccc3c2NC(=O)Cc2cccc([N+](=O)[O-])c2)CC1`, the Potency was “inactive”. With `CCCCN1C(=O)C(CC(=O)NC(c2ccccc2)c2ccccc2)CC(C(=O)N2CCOCC2)=C1C` (centres undefined) the Potency was “inactive”. For `N=c1n(CCc2ccccc2)c2ccccc2n1Cc1ccccc1F`, the Potency was 7.31 µM (active). For `O=C(O)CCCCCCCCc1cn(CN2C(=O)c3ccccc3C2=O)nn1`, the Potency was “inactive”. For `COc1ccc(C(=O)OCC(=O)Nc2ccc3[nH]c(=O)[nH]c3c2)c(OC)c1OC`, the Potency was “inactive”. In the case of `COC1=C/C(=C/c2c(N)n3nc(CC(=O)N4CCOCC4)sc3nc2=O)C=CC1=O`, the Potency is reported as “inactive”. In the case of `Cn1cc(CNC(=O)c2ccc(OC3CCN(Cc4ccccn4)CC3)cc2)cn1`, the Potency is reported as “inactive”. In the case of `O=S1(=O)CCO[C@H]2Cc3ccccc3[C@H]2N1Cc1ccccc1`, the Potency is reported as “inactive”. With `COC(=O)C1=C(O)/C(=C/c2ccc(OCC(=O)Nc3ccccc3)cc2)N=C1C` the Potency was “inactive”. In the case of `COC(=O)c1cc(NC(=O)c2cccnc2)ccc1N1CCOCC1`, the Potency is reported as “inactive”. For `CC1CCN(S(=O)(=O)c2ccc(S(=O)(=O)NCc3cccnc3)cc2)CC1`, the Potency was “inactive”. In the case of `Cc1cc(Nc2cccc(F)c2)n2ncnc2n1`, the Potency is reported as “inactive”. With `COc1ccc(CNC(=O)C2CCCC2)cc1` the Potency was “inactive”. In the case of `CS(=O)(=O)c1ccc2nc(NC(=O)c3ccc(N4CCCC4=O)cc3)sc2c1`, the Potency is reported as “inactive”. In the case of `COc1ccccc1CNC(=O)c1cc(-c2cc(F)ccc2OC)n[nH]1`, the Potency is reported as “inactive”.
